Only some compounds are listed: those with a hit (about 11% of all), similar ones and a draw of the others.
FLuc inh: Firefly luciferase inhibition profiling of diverse chemical library using quantitative high-throughput screening; Potency, µM (doses to about 115 µM), actives largely listed as inhibitors; Luciferin 4-monooxygenase (Photinus pyralis), P08659; purified P. pyralis luciferase, luminescence, biochemical; hit rate 2.5% among 76,000; further: nearly all actives have a fitted effect of over 65% in size
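FLuc 10nM, D-luciferin 10uM, ATP 10uM, Mg acetate 10mM, Tris acetate pH 7.5, Tween/BSA; cpd qHTS; enzyme added last; CCD luminescence.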
HEK293 tox: Cytotoxic Profiling in HEK 293 Cell Line of Diverse Libraries Using Quantitative High-Throughput Screening; Potency, µM (top dose mostly 115 µM), without a hit: top-dose activity change, negative = cytotoxicity, usual class: inhibitors; HEK 293 viability, ATP luminescence (CellTiter-Glo), 48-72 h; AID 1345083, 2018; hit rate 6.6% among 94,000; further: nearly all actives have a fitted effect of over 60% in size
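Pintool-delivered compounds were incubated with HEK 293 cells (250 cells/well) at 37 degree Celsius for 48 or 72 hr. ATP-dependent luminescence (CellTiter-Glo) then reported remaining viable cells.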
NPR1 antag: Natriuretic polypeptide receptor (hNpr1) antagonism - Primary qHTS. AID 1347048, 2019. Potency, µM (top dose mostly 46.3 µM), for the others: at the highest dose activity change, negative = inhibition, hits mostly inhibitors. Atrial natriuretic peptide receptor 1 (Homo sapiens), P16066. hit rate 1.6% among 76,000. HEK293 hNpr1 GloSensor cGMP, ANP-stimulated luminescence; calls by dose curve; further: nearly all actives have a fitted effect of over 60% in size
Target sequence (P16066 whole entry, looked up): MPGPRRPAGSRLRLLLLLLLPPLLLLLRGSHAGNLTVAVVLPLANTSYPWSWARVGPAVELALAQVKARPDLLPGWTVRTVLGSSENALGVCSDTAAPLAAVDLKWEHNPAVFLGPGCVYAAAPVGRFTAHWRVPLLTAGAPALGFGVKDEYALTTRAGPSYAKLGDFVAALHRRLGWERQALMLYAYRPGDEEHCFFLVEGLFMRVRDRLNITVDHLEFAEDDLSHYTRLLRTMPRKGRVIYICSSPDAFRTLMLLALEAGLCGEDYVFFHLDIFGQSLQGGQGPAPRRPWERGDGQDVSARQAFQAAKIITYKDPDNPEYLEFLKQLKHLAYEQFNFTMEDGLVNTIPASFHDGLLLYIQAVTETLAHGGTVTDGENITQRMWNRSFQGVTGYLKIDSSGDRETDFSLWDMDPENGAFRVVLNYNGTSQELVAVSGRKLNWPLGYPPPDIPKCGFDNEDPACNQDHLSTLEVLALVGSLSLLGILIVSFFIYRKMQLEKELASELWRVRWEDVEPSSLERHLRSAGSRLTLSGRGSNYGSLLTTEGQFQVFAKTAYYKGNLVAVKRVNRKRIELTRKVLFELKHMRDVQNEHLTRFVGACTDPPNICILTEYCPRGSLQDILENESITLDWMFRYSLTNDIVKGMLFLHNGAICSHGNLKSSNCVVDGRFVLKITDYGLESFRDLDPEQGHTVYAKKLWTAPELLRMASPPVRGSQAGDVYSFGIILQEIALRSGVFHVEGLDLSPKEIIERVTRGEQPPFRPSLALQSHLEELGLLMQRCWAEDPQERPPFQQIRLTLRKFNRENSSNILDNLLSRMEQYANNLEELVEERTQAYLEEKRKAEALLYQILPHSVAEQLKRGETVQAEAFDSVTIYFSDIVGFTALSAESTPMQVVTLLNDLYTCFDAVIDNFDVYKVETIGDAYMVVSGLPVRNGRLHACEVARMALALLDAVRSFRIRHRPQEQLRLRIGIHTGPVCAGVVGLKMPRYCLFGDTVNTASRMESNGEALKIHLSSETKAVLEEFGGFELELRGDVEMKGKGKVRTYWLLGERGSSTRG
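Compound pre-incubated 30 min at room temperature on GloSensor-loaded HEK293 cells stably carrying hNpr1 and the pGS-40F cGMP biosensor. Stimulation uses hNppA at 0.1 nM final; luminescence is taken at baseline and 20 min post-agonist.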
3T3 cytotox: Cytotoxic Profiling in NIH 3T3 Cell Line of Diverse Libraries Using Quantitative High-Throughput Screening; hit rate 4.3% among 94,000; Potency, µM (top dose mostly 96.7 µM), without a hit: top-dose activity change, negative = cytotoxicity, usual class: inhibitors; AID 1345082, 2018; NIH 3T3 viability, CellTiter-Glo ATP luminescence, 48-72 h; further: nearly all actives have a fitted effect of over 55% in size
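Luminescent ATP readout (CellTiter-Glo, 10 min RT) after 48 or 72 hr compound exposure of NIH 3T3 cells seeded at 400 cells/well in 1536-well format; quantitative HTS.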
* = called active by the depositor; [ ] = remark or other dose. Unless noted, the call rests on the fitted dose curve; in most records, active means well fitted curve in the direction sought with a large enough effect; inconclusive means small, poorly fitted or top-dose-only effect, or another doubt; inactive means no such curve, though single readings can be large; an effect the other way counts as inactive or inconclusive. On the % scale 0 is the no-effect control and ±100 the full control effect; potency means the concentration at half of the fitted maximal effect.

O=C(Cc1c[nH]c2ncc(-c3ccccc3)cc12)NC1CC1 was read as FLuc inh inactive, HEK293 tox inconclusive, NPR1 antag inconclusive and 3T3 cytotox 89.1µM*.
For Cc1nc(N2CCN(C(=O)c3c(F)cccc3Cl)CC2)cc(C(F)(F)F)n1 the results were FLuc inh inactive, HEK293 tox -20.8%, NPR1 antag -1.9% and 3T3 cytotox -23.3%.
For CC(C)c1nc(-c2ccc(OC3CCN(C(=O)Cc4ccccc4F)C3)cc2)no1 (stereo not drawn) the results were HEK293 tox 35.5µM* and 3T3 cytotox inconclusive.
Screening COC1C(=O)N(CC2CC2)C12CCN(C(=O)c1cccs1)CC2 (stereo not drawn) returned HEK293 tox inactive and 3T3 cytotox inactive.
`CN(CC(=O)N1CCC(CCOc2ccccc2F)C1)S(=O)(=O)c1cccs1` (stereo not drawn) gave FLuc inh inactive, HEK293 tox 50.1µM*, NPR1 antag -16.3% and 3T3 cytotox inconclusive.
`CNC(=O)c1cc(-c2ccc(C)cc2)cc2c1OCCN2Cc1cccnc1` gave FLuc inh inactive, HEK293 tox inconclusive, NPR1 antag 6.0%[70.6 µM] and 3T3 cytotox inconclusive.
Screening CCCn1cc2c3c(cccc31)CN(C(=O)COc1ccc(F)cc1)CC2 returned FLuc inh inactive, HEK293 tox 44.7µM*, NPR1 antag -22.1% and 3T3 cytotox inconclusive.
`O=C(NCc1ccccn1)c1cn2cc(-c3cccc(C(F)(F)F)c3)sc2n1` gave HEK293 tox inconclusive and 3T3 cytotox -13.6%.
`COc1ccc(-c2cc(C[C@@H]3CC[C@H](O)[C@@H](CN(Cc4ccccc4OC)Cc4ccccc4OC)O3)no2)cc1` gave FLuc inh inconclusive, HEK293 tox inconclusive, NPR1 antag 10µM* and 3T3 cytotox inconclusive.
Screening O=C(Nc1cccc(-c2ccc(N3CCCC3)nn2)c1)Nc1cc(F)ccc1F returned FLuc inh 5.01µM*, HEK293 tox inconclusive, NPR1 antag inconclusive and 3T3 cytotox inconclusive.
CC(C)CCNC(=O)CCC1CCCN(S(=O)(=O)c2cccc(F)c2)C1 (stereo not drawn) was read as HEK293 tox 44.7µM* and 3T3 cytotox inconclusive.
`CC(=O)NC1CCN(C(=O)c2ccc(-c3cncnc3)cc2)CC1` gave HEK293 tox -0.5%[172 µM] and 3T3 cytotox -11.1%[138 µM].
`COc1ccc(CN2Cc3[nH]cnc3C[C@H]2c2nc(-c3ccc4ccccc4c3)no2)cc1` gave FLuc inh inactive, HEK293 tox 44.7µM*, NPR1 antag -20.2% and 3T3 cytotox 39.8µM*.
Screening COc1ccc(-c2noc(-c3nc(-c4ccc(OC)c(OC)c4)no3)n2)cc1OC returned FLuc inh inactive, HEK293 tox -0.8%, NPR1 antag 1.1% and 3T3 cytotox inactive.
`COc1ccccc1NC(=O)Cn1c(=O)n(-c2ccccc2)c(=O)c2c1cc(C)n2C` gave FLuc inh inactive, HEK293 tox -9.0%, NPR1 antag -0.3% and 3T3 cytotox inactive.
`CCCOc1ccc(-c2nc3ccc(-c4ccc(OC)c(OC)c4OC)cc3o2)cc1` gave FLuc inh inactive, HEK293 tox inconclusive, NPR1 antag -5.0% and 3T3 cytotox inconclusive.
Screening COc1ccc(-c2cccc(C(=O)NCCCOC(C)C)c2)nn1 returned HEK293 tox -18.9%[172 µM] and 3T3 cytotox -26.8%[138 µM].
`O=C(NCC1CCCCC1)c1nc2cccnc2n(C2CC2)c1=O` gave HEK293 tox -3.3%[172 µM] and 3T3 cytotox -18.8%[138 µM].
Screening O=C(Nc1ccc(F)cc1F)c1cnc(-c2ccc(F)cc2)nc1-c1ccncc1 returned FLuc inh inactive, HEK293 tox -22.2%, NPR1 antag -17.5% and 3T3 cytotox -14.7%.
`O=C(NCc1ccccc1)c1cnc2n1CCN(Cc1cccs1)CC2` gave FLuc inh inactive, HEK293 tox inconclusive, NPR1 antag 3.3%[70.6 µM] and 3T3 cytotox 31.6µM*.
`COc1cccc(-c2noc(-c3ccc(NCCCSC)nc3)n2)c1OC` gave FLuc inh 25.1µM*, HEK293 tox inconclusive, NPR1 antag inconclusive and 3T3 cytotox inconclusive.
For Cc1nn(-c2ccccc2)c2c1C(C(C)C)N(C1CN([S+](=O)([O-])C(C)C)C1)C2=O (stereo not drawn) the results were HEK293 tox -13.4% and 3T3 cytotox -18.6%.
Screening Cc1noc(C)c1-c1cc2c(cc(C)n2C)c(-c2ccnn2C)n1 returned FLuc inh inactive, HEK293 tox inconclusive, NPR1 antag -4.8%[70.6 µM] and 3T3 cytotox inconclusive.
Screening COc1ccccc1C(=O)Nc1ccc2c(c1)CN(Cc1ccc(F)cc1)C(=O)C(C)O2 (stereo not drawn) returned FLuc inh inactive, HEK293 tox 35.5µM*, NPR1 antag -23.1% and 3T3 cytotox inconclusive.
CN(CCC(O)c1ccccc1)c1nccc(-c2cccnc2)n1 (stereo not drawn) was read as FLuc inh inactive, HEK293 tox 31.6µM*, NPR1 antag 4.2% and 3T3 cytotox inconclusive.
`O=C(c1ccc(CCC2COc3ccccc3O2)cc1)N1CCCCC1` (stereo not drawn) gave FLuc inh 35.5µM*, HEK293 tox inconclusive, NPR1 antag inconclusive and 3T3 cytotox inconclusive.
O=C(c1cccs1)N1CCCC(n2cc(-c3nc(-c4ccccc4)no3)nn2)C1 (stereo not drawn) was read as FLuc inh 35.5µM*, HEK293 tox inconclusive, NPR1 antag inconclusive and 3T3 cytotox inconclusive.
Screening CCCN1C(=O)Cc2cc(C(=O)N3CCN(c4ccccc4Cl)CC3)ccc21 returned FLuc inh inactive, HEK293 tox inconclusive, NPR1 antag -2.0% and 3T3 cytotox inconclusive.
For COc1cccc(Nc2ncc3c(n2)C(C)(C(=O)N2CCN(c4ccccn4)CC2)CC3)c1 (stereo not drawn) the results were FLuc inh inactive, HEK293 tox inconclusive, NPR1 antag -0.4% and 3T3 cytotox -26.9%.
Screening COc1cccc(CN2CCCCC2c2nc(CCOCC3CC3)no2)c1 (stereo not drawn) returned HEK293 tox inconclusive and 3T3 cytotox -26.4%.
For Cc1ccccc1Cc1c(C)nc2c(C(=O)NCCc3noc(-c4ccncc4)n3)cnn2c1C the results were FLuc inh inactive, HEK293 tox 44.7µM*, NPR1 antag 3.6% and 3T3 cytotox inconclusive.
O=C(c1ccoc1)N1CCC(O)(c2ccccc2)[C@H](N2CCCC2)C1 (stereo partly drawn) was read as FLuc inh inactive, HEK293 tox -16.7%, NPR1 antag -2.3% and 3T3 cytotox inconclusive.
Screening COC(=O)[C@@H]1Cc2c([nH]c3ccccc23)[C@H]2C[C@@H](NCCNC(C)=O)C[C@@H](c3ccc(C(C)C)cc3)N21 returned FLuc inh inactive, HEK293 tox 12.6µM*, NPR1 antag -25.2% and 3T3 cytotox 28.2µM*.
For O=C(NCc1cccnc1)C1(CCO)CC12CCOCC2 (stereo not drawn) the results were FLuc inh 28.2µM*, HEK293 tox -0.2%, NPR1 antag 3.6% and 3T3 cytotox inactive.
For COCCn1c(=O)c(C(=O)N2CCN(C(=O)COC)CC2)nc2cccnc21 the results were HEK293 tox 1.0% and 3T3 cytotox -0.1%.

Compound activity (PubChem BioAssay)
